Giardia kill: Giardia lamblia killing; Giardia lamblia trophozoite viability; activity change, % at 7.66 µM, hits read low; 340,000 tested, 0.15% active; AID 540267; in the data active = activity change below about -80%; inconclusive = between about -30% and that limit;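 note: parasites exposed to compound for two days anaerobically before the ATP read; % is set by controls: 0 for no effect and ±100 for the full control effect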
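Anaerobic 48 hrs incubation at 37 deg C of 100 trophozoites/well with test compounds; ATPLite 1-Step luminescence, 15-30 min RT, reports cellular ATP as viability.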
ELG1 DNA repair: inhibitors of ELG1-dependent DNA repair in HEK293T cells; HEK293T ELG1-luciferase reporter, luminescence, 16 h; DNA damage induced by 5-fluorouridine; 330,000 tested, 2.3% active; Potency, µM (top dose mostly 46.1 µM), inactives show at the top dose activity change, negative = inhibition, usual class: inhibitors; AID 504467; note: potency is the fitted concentration of half-maximal effect; % is set by controls: 0 for no effect and ±100 for the full control effect; nearly all actives have a fitted effect of over 55% in size
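Luminescence from the luciferase reporter, measured 30 min after ONE-Glo reagent at room temperature, was the read-out. Beforehand, 2,000 cells per well were exposed for 16 hr at 37 °C to 5-fluorouridine together with compound or vehicle.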
BRCA1 expr up: increases BRCA1 expression; MCF7-BRCA1-FFLuc reporter, luminescence, 48 h; response scale: scaled: vehicle 0%, 10 µM genistein 100%; Potency, µM (top dose mostly 46.1 µM), for the others: at the top dose activation, hits mostly activators; 380,000 tested, 1.1% active; AID 624202; note: potency is the fitted concentration of half-maximal effect; nearly all actives have a fitted effect of over 80% in size
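MCF7-BRCA1-FFLuc cells, 2000/well in phenol-red-free MEM, attached 2 h then treated 48 h at 37 C. Luciferase luminescence read 15 min after reagent; normalized to genistein maximum activation (10microM) and DMSO, concentration-response fitted.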
VP16 counter: inhibits Gal4-VP16 luciferase reporter, ROR gamma counter-screen. Drosophila S2 Gal4-VP16 UAS-luciferase, luminescence, 20 h. Potency, µM (titrated, usually from 53.6 µM), without a hit: at the highest dose activity, negative = inhibition, actives largely listed as inhibitors. 310,000 tested, 3.5% active. AID 2546;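 note: Gal4-VP16 expression switched on by copper sulfate through the metallothionein promoter; potency is the fitted concentration of half-maximal effect; % is set by controls: 0 for no effect and ±100 for the full control effect; nearly all actives have a fitted effect of over 50% in size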
RORgamma inh: ROR gamma (mouse) transcription inhibition; Drosophila S2 Gal4-RORgamma UAS-luciferase reporter, 20 h; Potency, µM (highest dose often 53.6 µM), for inactives: top-dose activity change, negative = inhibition, usual class: inhibitors; 310,000 tested, 5.4% active; note: potency is the fitted concentration of half-maximal effect; % is set by controls: 0 for no effect and ±100 for the full control effect; nearly all actives have a fitted effect of over 60% in size
Target sequence (P51450 whole entry, looked up, the tested form may be a part): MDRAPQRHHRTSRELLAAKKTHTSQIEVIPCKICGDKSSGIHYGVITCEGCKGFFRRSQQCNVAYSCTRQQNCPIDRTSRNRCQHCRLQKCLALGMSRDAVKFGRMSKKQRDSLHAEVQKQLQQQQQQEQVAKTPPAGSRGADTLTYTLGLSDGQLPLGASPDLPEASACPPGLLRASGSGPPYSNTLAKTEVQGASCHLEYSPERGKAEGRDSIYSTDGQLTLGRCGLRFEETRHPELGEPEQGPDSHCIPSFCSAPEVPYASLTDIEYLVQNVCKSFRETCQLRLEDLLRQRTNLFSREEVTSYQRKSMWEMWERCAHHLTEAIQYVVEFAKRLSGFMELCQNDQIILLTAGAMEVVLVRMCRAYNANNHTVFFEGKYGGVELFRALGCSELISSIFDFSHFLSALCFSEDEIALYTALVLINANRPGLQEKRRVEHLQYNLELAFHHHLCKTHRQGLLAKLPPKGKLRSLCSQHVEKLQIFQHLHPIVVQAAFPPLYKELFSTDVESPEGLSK
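Schneider cells (Drosophila), stable Gal4 DBD–ROR gamma + UAS-luc; 1 hr cmpd preincubation; Cu2+ induction 700 uM final; 20 hr ambient; luminescence.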
p53 reactivator: re-activators of mutant p53; H1299 p53-A138V BP100-luciferase reporter, luminescence, 24 h; Potency, µM (highest dose often 92.2 µM), for the others: at the highest dose activity change, positive = activation, hits mostly activators; 320,000 tested, 0.063% active; note: potency is the fitted concentration of half-maximal effect; % of control where 0% means no effect; nearly all actives have a fitted effect of over 45% in size
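H1299 (p53-null), stable ts p53-A138V + BP100-Luc; 1000 cells/well, Opti-MEM/10% FBS; cpd 4 pt, 1:5; 24 h, 37 deg C, 5% CO2; detection reagent 10 min RT; luminescence.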
The depositor's hits bear a star; ? = inconclusive; · = no result given; [ ] = remark or other dose. Shown are actives, neighbours in structure and some others; about 7.6% of the full set was active somewhere. Unless noted, calls come from the whole dose curve; as a rule, active = well fitted curve in the direction sought with a large enough effect; inconclusive = small, poorly fitted or top-dose-only effect, or another doubt; inactive = no such curve, though single readings can be large; an effect the other way counts as inactive or inconclusive.

SMILES | Giardia kill | ELG1 DNA repair | BRCA1 expr up | VP16 counter | RORgamma inh | p53 reactivator
Cc1c(C(=O)O)oc2ccc(S(=O)(=O)NCc3ccccc3)cc12 | 6 | 9.2µM* | 8% | -1% | 24% | -3%
Cc1cccc(NC(=O)Cn2c(=O)n(CC3CCCO3)c(=O)c3ccccc32)c1 (configuration not stated) | 1 | -10% | 3% | -4% | 8% | -9%
CC(C)N=C1NN=C(c2ccc(Cl)c(Cl)c2)CS1 | -8 | ? | ? | ? | 10µM* | 25%
CN=c1scc(C)n1/N=C/c1ccc(O)c(O)c1O | ? | ? | -34% | 7.1µM* | 2.2µM* | 0%
COc1ccc(-c2nc(CN3CCN(c4ncnc5ccccc45)CC3)c(C)o2)c(OC)c1 | 3 | 7.3µM* | -35% | ? | -93% | -8%
O=S1(=O)N=C(Nc2ccc(N3CCOCC3)c(Cl)c2)c2ccccc21 | 12 | 6% | ? | 3% | 26% | 1%
O=C(Nc1cccc(NC(=O)c2ccc(-c3ccc(Br)cc3)o2)c1)c1ccco1 | 8 | 9.2µM* | 6%[1.84 µM] | -23% | ? | 8%
Nc1c(N(Cc2ccco2)C(=O)COc2ccccc2Cl)c(=O)[nH]c(=O)n1Cc1ccccc1 | -3 | 14% | -8% | · | · | 1%
COc1cc(C(=O)NCCNc2nc3c(C)c(C)ccc3cc2C#N)cc(OC)c1OC | -1 | 0% | 0% | 14% | 12%[1.91 µM] | ·
C=CC(C)(C)c1[nH]c2ccccc2c1C1=C(O)C(=O)C(c2c[nH]c3c(CC=C(C)C)cccc23)=C(O)C1=O | · | · | · | ? | 3% | ·
C/C(=N\NC(=O)c1ccc2c(c1)OCCO2)c1ccccc1 | 5 | ? | ? | 7.9µM* | 5.6µM* | -9%
CN(C(=O)C1CCC(=O)N(Cc2cccc(F)c2)C1)C1CCCCC1 (configuration not stated) | 21 | ? | 7.9µM* | -5% | ? | -4%
O/N=C\c1ccc(-c2ccccc2)o1 | 15 | ? | ? | -9% | -12% | ?
O=C(CSC(=S)N1CCCCC1)N1N=CCC1c1ccccc1 (configuration not stated) | -8 | ? | ? | 1% | 7% | 25%
CC(=O)Nc1ccc(NC(=O)C(C)OC(=O)CCSc2ccccc2Cl)cc1 (configuration not stated) | 6 | 3% | 5% | · | · | -6%
Cc1ccc2nc(-c3ccccc3O)c(Nc3ccc4c(c3)OCCO4)n2c1 | 2 | -24% | -22% | -23% | 18µM* | 7%
C/C(CC(C)(C)C1CCCCC1)=N\NC(N)=S | 4 | ? | -95% | 2.8µM* | 0.89µM* | -2%
COc1ccc(C(C)C)cc1S(=O)(=O)N1CCN(c2ccccc2)CC1 | 25 | -16% | -34% | 29% | 15% | 4%
Cc1cccc(C)c1OCC(=O)N1CCc2ccccc2C1 | -14 | ? | 14% | 2% | -8% | ·
COc1ccc(N2CCN(c3c(S(=O)(=O)c4ccccc4)cnc4ccc(OC)cc34)CC2)cc1 | 29 | 18µM* | -24% | 1% | ? | 2%
CCCC1(C)Nc2ccccc2-c2nc3ccccc3n21 (configuration not stated) | 7 | ? | 8.9µM* | -1% | -12% | ?
COc1ccc(/C=C2\COc3ccccc3C2=O)c(OC)c1 | 14 | ? | 0% | 24% | 19% | ?
Cc1ccc(-c2c[nH]c(=S)n2-c2ccccc2)cc1 | 22 | 9% | -3% | 5µM* | 1.3µM* | 4%
Cn1c(=O)[nH]c(=O)c2c1nc(N1CCCCC1)n2C/C=N/Nc1ccc(C(=O)O)cc1 | 30 | ? | 68% | ? | 7.1µM* | 11%
C[C@@H](C(=O)Nc1ccc2ccccc2c1)[C@H]1C[C@]1(C)[C@H](NC(=O)Oc1ccc(F)cc1)c1ccccc1 | · | · | · | -7% | 25% | ·
SMILES | Giardia kill | ELG1 DNA repair | BRCA1 expr up | VP16 counter | RORgamma inh | p53 reactivator
CCOc1ccccc1NC(=S)NCCc1ccc(F)cc1 | 0 | -10% | -7% | 10µM* | 1.6µM* | -3%
COc1cc(NC(=O)Nc2cccc(Cl)c2)c(C(=O)O)cc1OC | 1 | ? | 6% | 1% | ? | 0%
Cc1ccc(SC(C)C(=O)Nc2cccc(N(C)S(C)(=O)=O)c2)cc1 (configuration not stated) | 11 | -8% | 0% | -2% | -12% | -6%
CC(=O)Nc1ccc(CN2CCCCCCC2)cc1 | -4 | 4% | -1% | -10% | -41% | 2%
COCCCNC(=S)N/N=C/c1ccc(O)cc1 | -6 | 7% | -2% | -11% | 13µM* | -2%
Cc1ccc(NC(=O)c2nnn(-c3cc(C)cc(C)c3)c2N)cc1 | 8 | ? | 113% | -1% | ? | 6%
Cc1cc(NC(c2ccc(Cl)cc2)c2ccc3cccnc3c2O)no1 (configuration not stated) | -9 | ? | -90% | 2µM* | 0.79µM* | ?
O=C(NNC(=S)NCc1ccco1)c1ccccc1Br | 13 | 1% | -1% | -20% | 0.89µM* | -2%
COc1ccc(C(=O)NCc2cccnc2)cc1Br | 3 | 36% | 1% | -3% | 0% | -3%
CCN1CCN(Cc2ccc(NC(=O)Nc3ccccc3Cl)cc2)CC1 | -29 | ? | ? | -6% | -38% | 20µM*
COc1ccc(CCNS(=O)(=O)c2ccc3oc(C(=O)O)c(C)c3c2)cc1OC | -7 | 6% | 6% | -6% | 10% | -5%
O=C(N/N=C/c1ccccc1)c1ccc(OCc2ccccc2)cc1 | 23 | 9% | -34% | 0% | -9% | 0%
O=c1c2ccc(Cl)cc2nc(-c2cccc(C(F)(F)F)c2)n1O | 1 | -21% | -89% | 3.5µM* | 7.1µM* | 26%
CCOC(=O)Cn1c(=NC(=O)C(C)(C)C)sc2cc([N+](=O)[O-])ccc21 | -3 | -17% | 15% | -4% | ? | 7%
Brc1ccc2c(c1)CNc1c(ncnc1N1CCOCC1)O2 | 4 | -25% | -32% | 4% | 32% | ?
Cc1cc(-c2nnc(SCC(=O)Nc3nccs3)o2)no1 | -15 | ? | 65% | ? | 16µM* | 11%
COc1ccccc1-n1c(-c2ccccc2)c[nH]c1=S | -30 | -7% | -12% | ? | 2.8µM* | 1%
Clc1ccc(-n2cccc2CN2CCc3c([nH]c4ccccc34)C2c2ccccn2)nc1 (configuration not stated) | 41 | -5% | -21% | -6% | 13µM* | -2%
CC[C@H](C)Cc1cn([C@@H](CCCN=C(NC(=O)OC(C)(C)C)NC(=O)OC(C)(C)C)C(=O)NCCCCCCCCCCC(=O)N2CCN(C(=O)OC(C)(C)C)CC2)nn1 | 28 | 7.3µM* | -39% | · | · | -22%
